# DRD3 antagonist – blocks the human D3 dopamine receptor. P35462. max response, negative = inhibition, %. D3R cells, DiscoveRx beta-arrestin luminescence, antagonist mode; stronger effect = lower value. AID 652054. 360,000 tested, 2.5% active; in the data active = max response below about -50%; note: % is set by controls: 0 for no effect and ±100 for the full control effect
# Target sequence (P35462 whole entry, looked up): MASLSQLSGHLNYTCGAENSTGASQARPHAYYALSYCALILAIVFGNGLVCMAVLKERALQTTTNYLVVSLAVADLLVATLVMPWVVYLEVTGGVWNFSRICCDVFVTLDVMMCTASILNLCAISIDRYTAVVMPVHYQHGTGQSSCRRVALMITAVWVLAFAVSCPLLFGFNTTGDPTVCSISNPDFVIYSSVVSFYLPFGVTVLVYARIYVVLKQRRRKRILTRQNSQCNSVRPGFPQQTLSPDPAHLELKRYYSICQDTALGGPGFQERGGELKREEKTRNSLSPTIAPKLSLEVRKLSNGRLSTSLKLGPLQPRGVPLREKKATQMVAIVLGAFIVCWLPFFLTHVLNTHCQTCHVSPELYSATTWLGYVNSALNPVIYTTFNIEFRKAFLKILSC
#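 Cells expressing the human receptor were seeded at 1500 cells/well, incubated overnight at 37 degrees C in 5% CO2, then exposed to library compounds with dopamine controls for 90 minutes at 37 degrees C before luminescent detection.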
# D1 antagonist – blocks dopamine activation of the human D1 receptor | 360,000 tested, 3.2% active | activity change, negative = inhibition, % at 10 µM | P21728 | HEK293 TREx D1 cells, calcium flux, dopamine EC80; stronger effect = lower value; in the data active = activity change below about -30%; note: % is set by controls: 0 for no effect and ±100 for the full control effect
#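 Inducible Hek293 Trex D1 cells (tetracycline, overnight, 30 C). Calcium dye 30–90 min RT. Antagonist mode: EC80 dopamine added after 180 s compound read.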
# D1 potentiator – human D1 dopamine receptor positive modulation; 360,000 tested, 0.036% active; HEK293 TREx D1 cells, calcium flux, dopamine EC20 potentiation; potentiation, % at 10 µM; P21728; AID 504651; in the data active = potentiation above about 30%; note: 0% is about no effect
# D1 ag – activates the human D1 dopamine receptor | P21728 | HEK293 T-REx D1 cells, calcium flux, agonist mode | 360,000 tested, 1% active | AID 504660 | activation, % at 2 µM; in the data active = activation above about 30%; note: 0% is about no effect
#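 Tetracycline-induced HEK293 TREx D1 cells, force-coupled to calcium signalling, were dye-loaded with a no-wash calcium kit. Compound was pin-added after a 10 s baseline. Fluorescence was read kinetically at 1 cycle/s for 180 s, with calcium rises flagged as agonism.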
# D3 ag – agonists of human D3 dopamine receptor. max activation, %. D3R DiscoveRx beta-arrestin cells, luminescence, 90 min. 410,000 tested, 0.58% active; in the data active = max activation above about 30%; note: 0% is about no effect
#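 Agonist mode: compounds and dopamine controls were applied to plated cells for 90 min at 37 degrees C after an overnight attachment at 1500 cells/well. Luminescent read-out followed 30 - 60 minutes at room temperature with DiscoveRx detection reagent.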
# An asterisk follows results filed as active; ? = inconclusive; / = no result given; ! = not confirmed by another sample. Sampled rows, rich in hits. Any-hit rate of the full collection: about 6%.
SMILES,DRD3 antagonist,D1 antagonist,D1 potentiator,D1 ag,D3 ag
COC(=O)c1cn[nH]c1NC(=S)Nc1ccc(Cl)c(Cl)c1,1.5,-26.4,0.5,4.5,23.4
c1cnc(N2CCN(Cc3c[nH]c4ccccc34)CC2)nc1,-50.8*,-7.9,1.8,3.1,-7.0
COc1ccc(/C=C(/C#N)c2nc(-c3ccc(-c4ccccc4)cc3)cs2)cc1OC,/,40.4,-2.4,8.9,9.4
Cc1cccc(NC(=O)CN2CCC(C(=O)c3ccc4c(c3)OCCO4)CC2)c1,0.0,-1.0,-2.5,12.7,-10.6
Cc1ccc(-n2ncc3c2CC(C)(C)CC3NC(=O)c2ccccn2)cc1 (configuration not stated),7.8,-75.7*,-2.5,1.3,3.4
O=C(NN1C(=O)NC2(CCCCC2)C1=O)c1ccc(-c2ccccc2Cl)o1,-52.2*,20.2,-1.0,3.4,-6.4
Cc1ccc(OCCCN2CCOCC2)c([N+](=O)[O-])c1,?,-0.8,-3.3,2.8,-10.3
COc1ccc(-c2cc(C(F)(F)F)nc(SCCC(=O)Nc3ccccc3F)n2)cc1,/,2.4,-6.0,-0.3,-3.0
CCc1ccc2occ(CC(=O)Nc3sc4c(c3C(=O)OC)CCC4)c2c1,/,-5.3,-1.6,4.9,9.6
CC(=O)c1ccc(N2CCN(S(=O)(=O)c3ccc4c5c3CC(=O)N5CC(C)S4)CC2)cc1 (configuration not stated),-10.7,-57.3*,-12.9,7.1,-14.7
Cc1ccc(NC(=O)Cn2c(=O)n(CCc3ccccc3)c(=O)c3c4c(sc32)CCCC4)c(C)c1,/,-14.0,1.9,-0.6,4.2
CCOc1ccc(NC(=O)COC(=O)Cn2cnc3ccccc32)cc1,-19.5,/,/,/,-1.5
COc1ccccc1-c1ccc(/C=C2/C=C(C)OC2=O)o1,-4.1,-20.3,-17.5,3.5,0.7
CCOc1ccccc1NC(=O)Cn1c(=O)n(C(C)C)c(=O)c2oc3ccccc3c21,/,3.3,-1.2,4.5,-9.6
Cc1cc(NC(=S)N(CCN2CCCCC2)Cc2ccco2)ccc1Cl,-24.0,-38.2*,-9.8,1.5,-30.0
COc1ccc(OC)c(Nc2nc3ccccc3nc2-n2nc(C)cc2C)c1,/,10.6,-1.1,4.3,0.4
CCn1c2ccccc2c2cc(NC(=O)c3ccc(Br)o3)ccc21,9.0,-11.7,-0.4,5.5,-4.5
Nc1ccc2nc(-c3ccccc3)c(-c3ccccc3)nc2c1,-5.6,0.2,9.0,60.7*,1.8
COc1ccc(-n2ccnc(NCc3cccs3)c2=O)cc1,/,-33.5*,-3.5,1.9,-0.3
CCC(C(=O)Nc1c(C)cccc1C)n1c(-c2ccc(-c3ccccc3)cc2)nc2ccccc21 (configuration not stated),-24.6,/,/,/,71.0*
Cc1cc(C)cc(N(C(=O)c2nsc(Cl)c2Cl)C(C(=O)NC2CCCC2)c2ccc(O)cc2)c1 (configuration not stated),-11.5,5.4,-5.0,0.6,-19.6
O=C(COC(=O)COc1cccc(C(F)(F)F)c1)Nc1ccc(N2CCOCC2)cc1,14.3,-40.1*,-8.8,7.2,-0.1
O=C1OC(CC(=O)N(Cc2nnc(-c3ccc(Cl)cc3)o2)C2CC2)c2ccccc21 (configuration not stated),-18.7,-44.4*,/,0.7,-4.4
CCOc1ccccc1NC(=S)NC(=O)CCCOc1ccc(Cl)cc1Cl,-109.5*,-6.3,7.1,5.4,-6.1
CSc1ccc(CN2CCC(C)(Oc3cccc(C#N)c3)C2)cc1 (configuration not stated),?,/,/,/,-6.1
SMILES,DRD3 antagonist,D1 antagonist,D1 potentiator,D1 ag,D3 ag
O=C1CCc2cc(S(=O)(=O)N3CCC(C(=O)NC4CCCC4)CC3)ccc2N1,0.0,-31.3*,-3.5,0.0,1.2
CCNCc1cc(OCC)c(OCC(=O)NCCc2ccccc2)cc1Cl,6.9,-39.9*,-8.0,32.8*,-10.0
CCN(CCO)c1ccc(Nc2cc(-c3ccc(-c4ccccc4)cc3)ncn2)cc1,105.1,/,/,/,18.4
O=S(=O)(c1ccc(NC(=S)N/N=C/c2ccc(N3CCOCC3)cc2)cc1)N1CCOCC1,2.1,-44.2*,-7.2,2.0,7.3
COc1ccc(NS(=O)(=O)c2cccc(-c3nnc(-c4ccccc4)o3)c2)cc1,49.4,-31.7*,-2.5,-0.5,11.6
CCOc1ccc(OCC)c(NS(=O)(=O)c2cc(-c3onc(C)c3C)ccc2OC)c1,/,-16.8,-4.8,1.5,2.7
O=C(c1cccs1)N1CC=C(c2ccccc2)CC1,0.4,-2.1,-1.2,2.8,1.9
CC(C)(C)OC(=O)N[C@@H](C(=O)OC(C)(C)C)c1ccccc1,-18.4,-35.0*,-6.3,-0.9,-12.1
CCc1cccc(NC(=O)c2cc3c(=O)oc4ccc(C)cc4c3s2)c1,/,5.3,-3.2,1.3,-3.9
O=[N+]([O-])c1ccc(C(=S)N2CCN(c3ccc(F)cc3)CC2)cc1,-0.9,-33.1*,3.9,0.2,-4.2
CCN(CCC(=O)Nc1cc([N+](=O)[O-])ccc1OC)Cc1ccccc1,-80.6*,30.8,-3.5,6.7,-24.7
CCOCCCN(Cc1ccco1)S(=O)(=O)c1cc2c(cc1Cl)NC(=O)CO2,/,1.6,0.8,0.8,-9.6
COc1cccc(Nc2nc3ccc(C)cc3nc2-n2nc(C)cc2C)c1,/,14.2,-0.1,1.6,6.1
O=C(COC(=O)CSc1cc(Cl)ccc1Cl)Nc1ncc(C(F)(F)F)cc1Cl,6.7,-32.4*,6.7,6.6,4.9
CCOC(=O)CSc1nc2ccc(NC(=O)c3ccc(Cl)cc3)cc2s1,/,-21.8,-1.0,10.7,1.7
CCCCSCCCNC(=O)CN1C(=O)c2cccnc2Oc2ccc(Cl)cc21,/,-22.3,-1.9,3.4,4.3
COCCNC(=O)c1cn(C)c2ccc(S(=O)(=O)N3CCCC3)cc2c1=O,4.5,-30.8*,0.9,4.1,3.3
OC(CNCCNc1ncccc1C(F)(F)F)Cn1ccc2ccccc21 (configuration not stated),?,-35.9*,-0.9,26.1,-12.8
Cc1ccc(C(=O)NC(=S)NNC(=O)c2ccccc2)cc1,4.1,-41.8*,-5.2,200.0*,3.2
NS(=O)(=O)c1ccc(Sc2ccccn2)c([N+](=O)[O-])c1,-6.1,-32.5*,-3.9,2.4,-4.4
COc1ccc2nc(N(CCN(C)C)C(=O)/C=C/c3cccs3)sc2c1,-1.0,-6.3,-2.8,5.2,-12.5
O=C(Nc1ccc(N2CCOCC2)c(F)c1)c1cccs1,2.3,-38.5*,-7.3,0.1,8.0
O=S(=O)(c1ccc2ccccc2c1)N1CCN(Cc2ccccn2)CC1,3.4,5.4,-1.0,50.8*,1.7
COc1ccc(-c2cc(C(F)(F)F)nc(SCC(=O)Nc3ccc(C(C)=O)cc3)n2)cc1,/,-44.1*,-4.8,0.6,0.4

# Assay outcomes deposited in PubChem by National Center for Advancing Translational Sciences (NCATS).
